Screening data (PubChem)
Only some compounds are listed: those with a hit (about 1.1% of all), similar ones and a draw of the others.
CIT2-GFP yeast = alters CIT2-GFP fluorescence in TOR pathway yeast screen; GFP response vs DMSO, % at 10 µM; S. cerevisiae CIT2-GFP strain, flow cytometry, 3 h; 100 means same as DMSO wells; actives 0.065% (n = 320,000); AID 2029;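 active = GFP response relative to DMSO above a set limit, near the screen mean plus 3 SD, cut at about 150% in these data; inconclusive = Fewer than 70 cells measured for a yeast strain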;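 also: ratio of well median GFP fluorescence to mean of DMSO wells on the plate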
VLA-4 inh = inhibition in a human VLA-4 binding assay; P13612; VLA-4 expressing cells, ligand binding flow cytometry; inhibition, % (about 7 µM as worked out from the volumes in the protocol); actives 0.2% (n = 330,000); AID 2557; in the data active = inhibition above about 50%
Target sequence (P13612 whole entry, looked up): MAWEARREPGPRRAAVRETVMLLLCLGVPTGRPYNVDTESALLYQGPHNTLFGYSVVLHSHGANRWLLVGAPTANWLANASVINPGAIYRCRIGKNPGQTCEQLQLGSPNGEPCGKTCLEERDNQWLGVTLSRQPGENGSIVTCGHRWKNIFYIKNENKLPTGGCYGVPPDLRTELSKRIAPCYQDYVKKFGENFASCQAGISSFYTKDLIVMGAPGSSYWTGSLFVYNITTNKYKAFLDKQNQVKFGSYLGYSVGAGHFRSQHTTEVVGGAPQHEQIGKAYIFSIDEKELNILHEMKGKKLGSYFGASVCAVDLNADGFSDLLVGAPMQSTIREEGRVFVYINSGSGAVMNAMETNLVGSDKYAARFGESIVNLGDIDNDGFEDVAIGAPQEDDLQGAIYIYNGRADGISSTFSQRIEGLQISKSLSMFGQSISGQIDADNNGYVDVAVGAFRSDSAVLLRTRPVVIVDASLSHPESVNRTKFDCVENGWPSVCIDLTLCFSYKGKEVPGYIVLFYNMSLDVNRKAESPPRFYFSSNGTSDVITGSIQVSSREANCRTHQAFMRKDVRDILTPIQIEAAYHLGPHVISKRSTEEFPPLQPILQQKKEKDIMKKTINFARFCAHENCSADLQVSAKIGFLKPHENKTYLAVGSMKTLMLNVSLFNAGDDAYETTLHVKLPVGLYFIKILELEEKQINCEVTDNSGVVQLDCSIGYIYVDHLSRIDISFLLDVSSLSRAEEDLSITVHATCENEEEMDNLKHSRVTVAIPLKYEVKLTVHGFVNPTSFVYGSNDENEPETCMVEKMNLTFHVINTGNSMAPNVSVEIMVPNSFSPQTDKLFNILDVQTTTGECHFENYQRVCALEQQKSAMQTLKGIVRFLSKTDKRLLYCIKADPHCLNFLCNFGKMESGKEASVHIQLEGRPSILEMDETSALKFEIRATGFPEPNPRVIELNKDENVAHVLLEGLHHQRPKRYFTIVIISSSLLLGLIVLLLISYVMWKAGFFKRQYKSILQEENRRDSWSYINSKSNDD
LAP4 TOR yeast = alters LAP4-GFP fluorescence in TOR pathway yeast screen; actives 0.34% (n = 320,000); S. cerevisiae LAP4-GFP multiplex, flow cytometry GFP, 3 h; median GFP as percent of DMSO wells; GFP response vs DMSO, % at 10 µM;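 active = GFP response vs DMSO above a set limit, about the screen mean plus 3 SD, cut at about 150% in these data; inconclusive = under 70 cell events counted for the yeast strain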
MEP2 TOR yeast = alters MEP2-GFP fluorescence in TOR pathway yeast screen; GFP response vs DMSO, % at 10 µM; actives 0.51% (n = 330,000); S. cerevisiae MEP2-GFP strain, flow cytometry GFP, 3 h; 100% = DMSO control level;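 active = GFP response versus DMSO above a set limit, roughly screen mean plus 3 SD, cut at about 180% in these data; inconclusive = fewer than 70 cells counted for a yeast strain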;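 also: median GFP fluorescence of the barcode-gated MEP2-GFP cells per well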
RPL19A-GFP yeast = alters RPL19A-GFP fluorescence in TOR pathway yeast screen; S. cerevisiae RPL19A-GFP strain, flow cytometry, 3 h; active compounds read low; percent response vs DMSO, % at 10 µM; actives 0.3% (n = 330,000); AID 2025;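 active = percent response vs DMSO below 50%; inconclusive = fewer than 70 events counted for the yeast strain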;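 also: median channel GFP fluorescence of the barcoded RPL19A-GFP strain; ratio of sample median GFP to plate DMSO average so 100% = DMSO; lower means less RPL19A-GFP as with rapamycin TOR inhibition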
AGP1 TOR yeast = alters AGP1-GFP fluorescence in TOR pathway yeast screen | S. cerevisiae AGP1-GFP multiplex flow cytometry, 3 h; GFP as percent of DMSO wells | GFP response vs DMSO, % at 10 µM | actives 0.02% (n = 320,000) | AID 2066;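 active = GFP response relative to DMSO above a set limit, near screen average plus 3 SD, cut at about 150% in these data; inconclusive = fewer than 70 cells counted for the yeast strain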;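 also: median GFP channel fluorescence of the gated AGP1 strain per well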
* hit, by the source's call; ? = inconclusive; nt = no result given; + = active, no number; [ ] = remark or other dose.

SMILES	CIT2-GFP yeast	VLA-4 inh	LAP4 TOR yeast	MEP2 TOR yeast	RPL19A-GFP yeast	AGP1 TOR yeast
COc1cccc2sc3cc(C#Cc4ccccn4)ccc3c(=O)c12	97	-8	124	105	101	100
COc1ccccc1CNC(=O)C1CCN(S(=O)(=O)c2ccc(-n3cnnn3)cc2)CC1	?	-10	89	609*[may fluoresce violet]	61	?
N=c1c(C(=O)NCc2ccco2)cc2c(=O)n3ccccc3nc2n1CCc1ccccc1	89	-14	93	325*	48*	74
CC(=O)c1cc(C#N)c(SCc2ccccc2)nc1C	?	7	101	184*[may fluoresce violet]	56	nt
COc1ccc(CNC(=O)C2CCNCC2)cc1	?	17	82	474*[may fluoresce violet]	65	?
COc1cccc(CNC(=O)C2CCN(S(=O)(=O)c3ccc(-n4cnnn4)cc3)CC2)c1	106	4	93	99	99	101
COc1cc(/C=C2/CC(C)OC2=O)c([N+](=O)[O-])cc1OC (configuration not stated)	99	1	98	105	107	99
Cc1cc(=O)c(C(=O)O)nn1-c1ccccc1C(F)(F)F	105	3	96	106	107	109
Cc1ccc(S(=O)(=O)Nc2nc(C)c(C(=O)NNS(=O)(=O)c3cc(C)ccc3C)s2)cc1	?	22	66	241*[may fluoresce violet]	51	?
Cc1cc(C(=O)NNS(=O)(=O)c2ccc(C(C)(C)C)cc2)nn1C(C)(C)C	nt	8	nt	122	100	nt
NNC(=O)c1ccc(Cn2cc(Br)cn2)o1	97	9	106	99	101	106
Cc1cc(=O)n(-c2ccc3ccccc3n2)[nH]1	95	3	165*	103	101	90
CCCSc1ccc([C@@H]2[C@H]3C(=O)N(CC)C(=O)[C@H]3[C@]3(C(=O)OC)CCCCN23)cc1	98	10	117	102	100	103
COC(=O)c1ccccc1OCC(=O)NC1CCCCC1	79	24	165*	99	96	97
CC(C)Nc1nc(-c2ccccc2)nnc1-c1ccccc1	136	0	157*	795*	66	168*
Cc1noc(C)c1S(=O)(=O)Nc1ccc(C#N)cc1	156*[may fluoresce green]	-2	103	106	92	118
N=c1c(C(=O)NCCc2ccccc2)cc2c(=O)n3ccccc3nc2n1CC1CCCO1 (configuration not stated)	?	-12	?	?	22*[may fluoresce violet]	?
O=C(Cn1c(=O)oc2ccccc21)N1CCOCC1	95	26	94	93	101	95
COCCNC(=S)N1CCN(Cc2ccc3c(c2)OCO3)CC1	92	3	79	81	92	88
COC(=O)[C@]1(Cc2ccccc2)N[C@H](CN(C)C(=O)c2ccc(F)cc2)[C@@H]2C(=O)N(C)C(=O)[C@@H]21	85	31	92	98	97	96
CCCCc1nnc(NC(=O)c2nc3nccc(C)n3n2)s1	122	7	123	215*	98	118
CSCC[C@H](NC(=O)c1ccc(Br)o1)c1nnc2ccccn12	?	1	88	144	42*[may fluoresce violet]	15
Cc1cccc(-c2noc(CN(C)C(=O)c3ccco3)n2)c1	?	-4	87	514*[may fluoresce violet]	67	13
CN(CC(=O)Nc1ccc(OC(F)(F)F)cc1)C(=O)Cc1cccs1	90	9	94	97	99	97
O=C(c1ccc(Cl)cc1)N1N=CCC1(O)c1ccc(Cl)cc1 (configuration not stated)	90	6	101	99	99	92
SMILES	CIT2-GFP yeast	VLA-4 inh	LAP4 TOR yeast	MEP2 TOR yeast	RPL19A-GFP yeast	AGP1 TOR yeast
Cc1cccn2c(=O)c3cc(C(=O)NCCc4ccccc4)c(=N)n(CC4CCCO4)c3nc12 (configuration not stated)	90	-15	91	101	104	93
Cc1cccc(NC(=O)CN2NS(=O)(=O)c3ccccc3C2=O)c1	?	1	123	315*[may fluoresce violet]	16*[may fluoresce violet]	?
COc1ccc(NC(=S)NCCCCCC(=O)C[N+](=O)[O-])cc1	63	-8	251*	119	88	84
CCc1c(O)nc(SCC(=O)NCc2ccco2)[nH]c1=O	?	14	204*[may fluoresce violet]	678*[may fluoresce violet]	39*[may fluoresce violet]	28
CC1(C)CCC[C@@]2(C)CC=C(C(=O)O)[C@@H]3C[C@]312	?	12	95	480*[may fluoresce violet]	15*[may fluoresce violet]	?
COC(=O)c1csc(S(=O)(=O)N2CCOCC2)c1OC	97	3	105	104	100	105
CCOc1ccccc1C(C(=O)NC1CCCCC1)N(C(=O)c1csnn1)C1CC1 (configuration not stated)	?	1	65	369*[may fluoresce violet]	38*[may fluoresce violet]	?
N#C/C(=C\c1cccc(Oc2ccccc2)c1)C(=O)N1CCOCC1	70	21	155*	77	87	86
COc1ccc(/C=C2\Sc3ccc(C(=O)N4CCc5ccccc5C4)cc3N(C)C2=O)cc1	99	2	126	218*	101	92
Fc1ccc2nc(Nc3nc4c(F)cc(F)cc4s3)sc2c1	100	4	102	99	98	102
CN(C)CCNC(=O)c1coc(=O)c(Br)c1	?	7	106	532*[may fluoresce violet]	17*[may fluoresce violet]	?
COc1ccc(/C(C)=N/NC(=O)c2nc(C)cc(C)n2)cc1	?	1	95	670*[may fluoresce violet]	40*[may fluoresce violet]	nt
COCCn1c(=S)[nH]c2cc(C(=O)NCCc3ccccc3)ccc2c1=O	95	-11	89	86	96	96
O=C(NCc1ccco1)/C(=C\c1ccccc1)NC(=O)c1ccccc1	?	4	76	?	48*[may fluoresce violet]	?
O=C(COC(=O)c1cc(=O)[nH]c2ccccc12)Nc1ccc(F)cc1	89	16	111	105	99	101
CCOc1cc(C(=O)Nc2nnc(S(=O)(=O)N3CCOCC3)s2)cc(OCC)c1OCC	?	8	65	210*[may fluoresce violet]	14*[may fluoresce violet]	?
Cc1ccc(S(=O)(=O)Nc2ccc(C(OC(=O)c3ccccc3[N+](=O)[O-])(C(F)(F)F)C(F)(F)F)cc2)cc1	101	-4	86	102	100	96
CCOC(=O)c1ccc(Nc2ncnc3c2cnn3C)cc1	96	6	112	106	98	104
COc1ccc(C(=O)NCCN2CCCC2)cc1[N+](=O)[O-]	95	5	95	107	105	98
O=C(/C=C/c1ccc(Cl)cc1)c1ccc([N+](=O)[O-])o1	?	-2	60	279*[may fluoresce violet]	42*[may fluoresce violet]	?
Cc1cc(S(=O)(=O)N2CCCC(N3CCOCC3)C2)c(C)cc1Cl (configuration not stated)	106	16	91	106	103	102
